Experimental data taken from PubChem BioAssay (NCI).
The panel holds about 79,000 compounds, 15% with a hit somewhere; the sample as a whole holds those more often. A number with no mark means an inactive call. Calls of active or inactive are those of the source. Cut-off read from the data, not from the text of the source: active = growth inhibition above about 70%; inactive = the rest.

Test: NCI Yeast Anticancer Drug Screen. Data for the rad50 strain (AID 155);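 note: 0% = growth of vehicle-only cultures of the same strain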
Conditions: S. cerevisiae rad50 strain growth inhibition; at 50.0 µM; hits give high values
Protocol: Growth inhibition of yeast strains with defined genetic alterations is measured as a screen for potential anti-cancer activity. Selected strains with alterations in DNA damage repair or cell cycle control were exposed to compounds and growth inhibition was measured relative to vehicle treated controls. The strain used in this assay is rad50
`Cc1ccc2[nH]c(=S)n(CCc3ccccc3)c(=O)c2c1` gave a growth inhibition of -1.95%. `CC(C)CC(=O)c1ccccn1` showed a growth inhibition of -10.1%. Work on `Nc1nnc2nc(CC(=O)c3ccc(F)cc3)c(CC(=O)c3ccc(F)cc3)nn12` yielded a growth inhibition of -3.6%. For `Cc1ccc(S(=O)(=O)OCCN(CCO)c2cn(C(c3ccccc3)(c3ccccc3)c3ccccc3)c(=O)n(C(c3ccccc3)(c3ccccc3)c3ccccc3)c2=O)cc1`, the growth inhibition was -2.1%. For `CC(C)(C)OC(=O)N1CCc2c(n(C/C=C/c3ccccc3)[nH]c2=O)C1`, the growth inhibition was -30.2%. For `C/C(CC(=O)Nc1ccc(Cl)cc1)=N\NC(N)=S`, the growth inhibition was -7.95%. Work on `C[S+](C)N(c1ccccc1)C(C)(C)C` yielded a growth inhibition of -10.1%. For `CN(Cc1ccccc1)C(=O)c1ccc(C(=O)N(C)Cc2ccccc2)cc1`, the growth inhibition was 1.75%. In the case of `O=C1NNC2(C(=O)N1)c1ccccc1-c1ccccc12`, the growth inhibition is reported as 8.5%. For `CCOP(=O)(OCC)/C(C#N)=C/c1c(C)[nH]c2ccccc12`, the growth inhibition was 0.5%. `CC(=O)N1Cc2ncnc(N)c2C1` gave a growth inhibition of -12.3%. Work on `Cc1ccc([N+](=O)[O-])cc1NC(=O)Oc1cc(=O)oc2ccccc12` yielded a growth inhibition of 3.2%. With `c1ccc(CC[n+]2ccncc2)cc1` the growth inhibition was -8.75%. Molecule `Cc1ccc(C)c(NC(=O)Oc2ccc(Cl)cc2Cc2ccccc2)c1` has a growth inhibition of 5.35%. Molecule `CCC(CO)Nc1nc2c(Cl)cc(Cl)cc2c2ccccc12` (stereo not given) has a growth inhibition of 11.1%. Work on `CCCCCCCCCCCCCCCCCCCCCCCCC(O)C(=O)O` (stereo not given) (tested in a mixture with another compound) yielded a growth inhibition of -33%. `CCCCCCCCCCCCCCCCC[CH2][Sn]([Cl])([CH2]CCCCCCCCCCCCCCCCC)[CH2]CCCCCCCCCCCCCCCCC` showed a growth inhibition of 9.15%. Molecule `O=c1nc(NCC23CC4CC(CC(C4)C2)C3)ccn1C1OC(CO)C(O)C1O` (stereo not given) has a growth inhibition of 21.8%. With `C1=NC(c2ccccc2)=CN(C2CCCCC2)C1(c1ccccc1)C1CCCCC1` (stereo not given) the growth inhibition was 97.1% (active). For `CC(C)=CC(Cc1ccccc1)S(=O)(=O)c1nc2ccccc2s1` (stereo not given), the growth inhibition was 8.8%. For `CC(=O)NCC(OC(C)=O)c1ccc2c(c1)[nH]c1ccccc12` (stereo not given), the growth inhibition was 17.1%. Work on `CC(=O)SCC(C)CCl` (stereo not given) yielded a growth inhibition of -12.4%. Molecule `Cc1ccccc1C=O` has a growth inhibition of -2.75%. Molecule `CCOC(=O)CCC(NC(=O)c1ccc([N+](=O)[O-])cc1)C(=O)OCC` (stereo not given) has a growth inhibition of 29.6%. Work on `O=c1[nH]c2ccccc2nc1/C=C(\O)c1ccc([N+](=O)[O-])cc1` yielded a growth inhibition of 1.55%. Molecule `O=C(Nc1ccc(NC(=O)OCc2ccccc2)c(Cl)c1)OCc1ccccc1` has a growth inhibition of 20.4%. With `Nc1ccc(O)c(C(=O)O)c1` the growth inhibition was 24.1%. With `O=[N+]([O-])c1ccc2c(c1)Cc1cc([N+](=O)[O-])ccc1-2` the growth inhibition was -12.3%. With `C(/C=C/c1ccccc1)=Nc1ccc2c(c1)Cc1ccccc1-2` the growth inhibition was 0.4%. `O=C1C2=C(Nc3cc(Cl)ccc3N2)OC1c1c[nH]c2ccc(COc3ccccc3)cc12` (stereo not given) gave a growth inhibition of -22.4%. `CC(=O)NC1(C)C(C)C2CC1C(C)C2(C)C` (stereo not given) showed a growth inhibition of 13.2%. `CN1CN(C(=O)N2CN(C)C(=O)N(C)C2)CN(C)C1=O` showed a growth inhibition of -10.8%. With `CNCCNc1ncc([N+](=O)[O-])s1` the growth inhibition was -3.25%. For `CCCCOC1NC(=O)NC(=O)C1(F)C(=O)OCC` (stereo not given), the growth inhibition was 4%. `Nc1nc(N)nc(SCC(=O)O)n1` gave a growth inhibition of 8.55%. For `CC(=O)Nc1ccccc1NOC(=O)c1ccccc1NC(C)=O`, the growth inhibition was -3.1%. Molecule `CCN(CC)/[N+]([O-])=N/O` has a growth inhibition of 26.6%. `O=C(CCCN1CCC(Nc2ccccc2)(c2nnnn2C2CCCCC2)CC1)c1ccc(F)cc1` gave a growth inhibition of -7.05%. For `COc1ccc(Cc2ccc(OC)c3ccccc23)c2ccccc12`, the growth inhibition was 9.65%. Work on `CN(C)c1ccc(/C=C(\C#N)c2ccccc2Br)cc1` yielded a growth inhibition of 0.15%.
